Reference: ChEMBL document CHEMBL1961873, “Compounds: GSK PKIS; Assays: Nanosyn kinase panel” (2012)

What was measured:
[1] = test system: Proto-oncogene tyrosine-protein kinase receptor Ret (Homo sapiens), P07949 [Y791F]; conditions: at 1 µM
[2] = biological target: Macrophage-stimulating protein receptor (Homo sapiens) (UniProt Q04912); conditions: at 0.1 µM
[3] = biological target: Macrophage-stimulating protein receptor (Homo sapiens) (UniProt Q04912); conditions: at 1 µM
[4] = biological target: Proto-oncogene tyrosine-protein kinase ROS (Homo sapiens) (UniProt P08922); conditions: at 0.1 µM
[5] = biological target: Proto-oncogene tyrosine-protein kinase ROS (Homo sapiens) (UniProt P08922); conditions: at 1 µM
[6] = biological target: Proto-oncogene tyrosine-protein kinase Src (Homo sapiens) (UniProt P12931); conditions: at 0.1 µM
[7] = biological target: Proto-oncogene tyrosine-protein kinase Src (Homo sapiens) (UniProt P12931); conditions: at 1 µM
[8] = biological target: Tyrosine-protein kinase Srms (Homo sapiens) (UniProt Q9H3Y6); conditions: at 0.1 µM
[9] = biological target: Tyrosine-protein kinase Srms (Homo sapiens) (UniProt Q9H3Y6); conditions: at 1 µM
[10] = biological target: Tyrosine-protein kinase SYK (Homo sapiens) (UniProt P43405); conditions: at 0.1 µM
[11] = biological target: Tyrosine-protein kinase SYK (Homo sapiens) (UniProt P43405); conditions: at 1 µM
[12] = biological target: T1, Tyrosine-protein kinase Tec (Homo sapiens) (UniProt P42680); conditions: at 0.1 µM
T1 sequence (whole entry): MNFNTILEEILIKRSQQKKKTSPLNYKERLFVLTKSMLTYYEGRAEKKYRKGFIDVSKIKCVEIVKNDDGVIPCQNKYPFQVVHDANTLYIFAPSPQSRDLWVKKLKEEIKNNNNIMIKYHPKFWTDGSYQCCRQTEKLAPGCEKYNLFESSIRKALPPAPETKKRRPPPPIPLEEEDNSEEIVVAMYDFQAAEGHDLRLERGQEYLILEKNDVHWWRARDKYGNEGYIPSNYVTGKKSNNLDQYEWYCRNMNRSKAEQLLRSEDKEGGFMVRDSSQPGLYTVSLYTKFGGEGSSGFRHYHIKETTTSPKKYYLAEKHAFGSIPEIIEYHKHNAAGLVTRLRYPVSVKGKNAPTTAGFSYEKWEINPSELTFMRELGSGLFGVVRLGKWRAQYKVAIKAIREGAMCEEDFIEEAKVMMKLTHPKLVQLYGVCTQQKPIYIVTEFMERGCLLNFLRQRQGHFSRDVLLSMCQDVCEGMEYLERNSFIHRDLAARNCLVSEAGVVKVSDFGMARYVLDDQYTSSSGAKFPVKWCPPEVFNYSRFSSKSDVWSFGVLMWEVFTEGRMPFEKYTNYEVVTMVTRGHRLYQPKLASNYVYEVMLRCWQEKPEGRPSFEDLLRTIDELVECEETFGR

[13] = biological target: T1, Tyrosine-protein kinase Tec (Homo sapiens); conditions: at 1 µM
[14] = biological target: Angiopoietin-1 receptor (Homo sapiens) (UniProt Q02763); conditions: at 0.1 µM
[15] = biological target: Angiopoietin-1 receptor (Homo sapiens) (UniProt Q02763); conditions: at 1 µM
[16] = biological target: T2, Non-receptor tyrosine-protein kinase TNK1 (Homo sapiens) (UniProt Q13470); conditions: at 0.1 µM
T2 sequence (whole entry): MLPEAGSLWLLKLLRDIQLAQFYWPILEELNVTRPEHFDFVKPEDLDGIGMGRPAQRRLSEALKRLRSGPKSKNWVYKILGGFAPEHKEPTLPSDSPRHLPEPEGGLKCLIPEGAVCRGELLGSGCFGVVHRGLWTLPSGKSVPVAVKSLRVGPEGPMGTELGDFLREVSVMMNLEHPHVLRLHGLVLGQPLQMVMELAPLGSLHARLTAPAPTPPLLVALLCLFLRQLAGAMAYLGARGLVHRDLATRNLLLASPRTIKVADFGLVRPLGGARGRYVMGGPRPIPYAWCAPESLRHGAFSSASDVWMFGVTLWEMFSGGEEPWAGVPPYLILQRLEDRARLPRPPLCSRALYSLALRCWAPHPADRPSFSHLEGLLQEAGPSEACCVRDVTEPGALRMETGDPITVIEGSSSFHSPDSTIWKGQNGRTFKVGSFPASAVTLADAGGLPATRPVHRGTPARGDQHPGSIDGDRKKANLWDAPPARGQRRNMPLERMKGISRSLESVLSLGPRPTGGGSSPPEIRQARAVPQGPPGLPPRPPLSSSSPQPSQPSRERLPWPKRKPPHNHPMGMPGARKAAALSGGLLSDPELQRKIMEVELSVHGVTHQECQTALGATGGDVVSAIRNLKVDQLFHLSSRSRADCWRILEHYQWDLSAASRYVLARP

[17] = biological target: T2, Non-receptor tyrosine-protein kinase TNK1 (Homo sapiens); conditions: at 1 µM
[18] = biological target: Activated CDC42 kinase 1 (Homo sapiens) (UniProt Q07912); conditions: at 0.1 µM
[19] = biological target: Activated CDC42 kinase 1 (Homo sapiens) (UniProt Q07912); conditions: at 1 µM
[20] = biological target: High affinity nerve growth factor receptor (Homo sapiens) (UniProt P04629); conditions: at 0.1 µM;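 further: each value is a mean of replicate percent inhibition readings against TRKA kinase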

Proto-oncogene tyrosine-protein kinase Src (Homo sapiens), sequence (P12931 2-536 limits assumed): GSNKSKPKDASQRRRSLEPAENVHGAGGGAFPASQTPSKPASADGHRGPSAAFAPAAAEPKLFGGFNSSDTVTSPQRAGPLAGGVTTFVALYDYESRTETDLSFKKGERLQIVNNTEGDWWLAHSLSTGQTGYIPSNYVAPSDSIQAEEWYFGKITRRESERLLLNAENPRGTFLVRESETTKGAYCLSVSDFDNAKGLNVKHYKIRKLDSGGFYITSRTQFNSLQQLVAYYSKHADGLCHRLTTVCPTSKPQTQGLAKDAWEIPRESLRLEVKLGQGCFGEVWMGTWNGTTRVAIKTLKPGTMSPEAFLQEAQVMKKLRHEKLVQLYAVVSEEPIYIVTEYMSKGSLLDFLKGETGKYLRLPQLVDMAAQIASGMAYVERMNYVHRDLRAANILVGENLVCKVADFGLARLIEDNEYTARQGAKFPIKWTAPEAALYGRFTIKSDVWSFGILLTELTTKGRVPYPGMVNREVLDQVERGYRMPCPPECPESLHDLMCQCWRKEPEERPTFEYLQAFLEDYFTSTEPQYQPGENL
Tyrosine-protein kinase Srms (Homo sapiens), sequence (Q9H3Y6 whole entry): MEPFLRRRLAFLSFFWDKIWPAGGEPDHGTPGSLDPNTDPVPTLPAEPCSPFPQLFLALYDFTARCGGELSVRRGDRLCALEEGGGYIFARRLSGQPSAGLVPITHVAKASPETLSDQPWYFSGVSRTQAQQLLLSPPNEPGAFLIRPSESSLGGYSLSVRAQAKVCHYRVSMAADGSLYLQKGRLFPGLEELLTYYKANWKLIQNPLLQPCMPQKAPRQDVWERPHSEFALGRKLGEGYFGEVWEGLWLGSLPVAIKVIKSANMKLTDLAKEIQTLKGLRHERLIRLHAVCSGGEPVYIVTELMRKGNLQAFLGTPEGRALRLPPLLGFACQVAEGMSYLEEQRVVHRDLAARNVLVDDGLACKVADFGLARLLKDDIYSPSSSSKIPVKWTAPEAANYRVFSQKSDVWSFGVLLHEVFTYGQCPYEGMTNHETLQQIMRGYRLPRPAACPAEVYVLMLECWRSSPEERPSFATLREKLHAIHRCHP
Activated CDC42 kinase 1 (Homo sapiens), sequence (Q07912 whole entry, looked up): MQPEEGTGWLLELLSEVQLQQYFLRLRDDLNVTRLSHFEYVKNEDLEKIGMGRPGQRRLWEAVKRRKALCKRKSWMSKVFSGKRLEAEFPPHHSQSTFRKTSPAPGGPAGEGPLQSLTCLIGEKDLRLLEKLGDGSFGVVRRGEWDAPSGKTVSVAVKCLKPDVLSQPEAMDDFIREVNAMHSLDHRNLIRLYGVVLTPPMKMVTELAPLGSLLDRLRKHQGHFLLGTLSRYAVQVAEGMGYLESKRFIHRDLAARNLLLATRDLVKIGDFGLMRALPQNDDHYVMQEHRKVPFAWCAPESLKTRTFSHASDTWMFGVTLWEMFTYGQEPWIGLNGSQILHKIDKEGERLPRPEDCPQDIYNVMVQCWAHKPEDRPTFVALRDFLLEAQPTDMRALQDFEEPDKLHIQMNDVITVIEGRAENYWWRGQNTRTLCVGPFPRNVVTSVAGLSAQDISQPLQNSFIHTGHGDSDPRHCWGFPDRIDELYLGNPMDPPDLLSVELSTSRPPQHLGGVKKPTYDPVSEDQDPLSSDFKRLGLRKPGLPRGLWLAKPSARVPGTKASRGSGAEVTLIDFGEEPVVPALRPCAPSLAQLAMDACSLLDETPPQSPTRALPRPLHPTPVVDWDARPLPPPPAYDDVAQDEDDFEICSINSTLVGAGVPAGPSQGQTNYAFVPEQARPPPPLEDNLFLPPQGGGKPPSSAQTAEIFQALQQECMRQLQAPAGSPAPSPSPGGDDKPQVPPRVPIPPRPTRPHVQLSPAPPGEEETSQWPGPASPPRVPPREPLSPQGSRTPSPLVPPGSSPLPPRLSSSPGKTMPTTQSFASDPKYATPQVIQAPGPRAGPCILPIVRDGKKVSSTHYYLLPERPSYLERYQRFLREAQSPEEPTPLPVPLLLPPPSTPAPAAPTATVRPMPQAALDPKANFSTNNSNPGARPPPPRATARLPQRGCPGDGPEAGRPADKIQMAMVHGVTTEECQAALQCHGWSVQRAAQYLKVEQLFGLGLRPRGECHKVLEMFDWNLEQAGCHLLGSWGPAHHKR
Macrophage-stimulating protein receptor (Homo sapiens), sequence (Q04912 25-304 limits assumed): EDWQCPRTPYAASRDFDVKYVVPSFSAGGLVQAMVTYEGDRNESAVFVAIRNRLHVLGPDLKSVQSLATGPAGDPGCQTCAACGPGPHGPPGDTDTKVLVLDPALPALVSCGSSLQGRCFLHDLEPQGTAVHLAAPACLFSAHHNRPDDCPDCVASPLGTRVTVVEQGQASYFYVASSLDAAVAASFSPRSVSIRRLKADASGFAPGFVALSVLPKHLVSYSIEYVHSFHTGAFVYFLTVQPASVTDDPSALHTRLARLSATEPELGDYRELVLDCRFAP
Macrophage-stimulating protein receptor (Homo sapiens), sequence (Q04912 310-1400 limits assumed): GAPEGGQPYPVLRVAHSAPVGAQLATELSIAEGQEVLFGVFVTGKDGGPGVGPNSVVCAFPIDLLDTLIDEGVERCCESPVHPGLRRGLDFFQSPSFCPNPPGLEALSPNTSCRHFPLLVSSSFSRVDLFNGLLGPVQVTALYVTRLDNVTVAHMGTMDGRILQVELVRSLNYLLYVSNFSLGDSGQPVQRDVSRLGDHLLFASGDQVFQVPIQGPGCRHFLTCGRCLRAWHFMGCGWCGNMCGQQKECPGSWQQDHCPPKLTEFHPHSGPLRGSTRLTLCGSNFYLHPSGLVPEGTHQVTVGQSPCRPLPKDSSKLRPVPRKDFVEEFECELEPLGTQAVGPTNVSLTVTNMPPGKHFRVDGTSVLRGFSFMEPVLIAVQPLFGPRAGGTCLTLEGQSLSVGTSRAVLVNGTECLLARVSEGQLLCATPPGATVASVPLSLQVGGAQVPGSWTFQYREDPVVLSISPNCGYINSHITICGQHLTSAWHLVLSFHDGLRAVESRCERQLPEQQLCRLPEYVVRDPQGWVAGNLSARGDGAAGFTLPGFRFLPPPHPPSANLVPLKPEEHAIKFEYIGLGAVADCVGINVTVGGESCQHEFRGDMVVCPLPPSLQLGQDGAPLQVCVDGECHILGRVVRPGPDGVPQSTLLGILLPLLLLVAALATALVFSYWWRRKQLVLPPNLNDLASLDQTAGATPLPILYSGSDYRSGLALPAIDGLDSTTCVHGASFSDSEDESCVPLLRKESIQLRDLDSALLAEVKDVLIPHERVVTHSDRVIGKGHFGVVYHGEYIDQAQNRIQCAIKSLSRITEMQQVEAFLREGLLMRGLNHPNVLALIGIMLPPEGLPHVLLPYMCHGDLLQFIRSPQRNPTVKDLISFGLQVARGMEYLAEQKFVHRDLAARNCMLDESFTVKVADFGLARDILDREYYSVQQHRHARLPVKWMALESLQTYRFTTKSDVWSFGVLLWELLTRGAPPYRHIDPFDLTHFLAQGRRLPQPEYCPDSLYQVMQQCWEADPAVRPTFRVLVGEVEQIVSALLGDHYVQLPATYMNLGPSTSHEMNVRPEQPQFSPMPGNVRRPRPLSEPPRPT
Proto-oncogene tyrosine-protein kinase receptor Ret (Homo sapiens), P07949 [Y791F], sequence (P07949 whole entry Y791F): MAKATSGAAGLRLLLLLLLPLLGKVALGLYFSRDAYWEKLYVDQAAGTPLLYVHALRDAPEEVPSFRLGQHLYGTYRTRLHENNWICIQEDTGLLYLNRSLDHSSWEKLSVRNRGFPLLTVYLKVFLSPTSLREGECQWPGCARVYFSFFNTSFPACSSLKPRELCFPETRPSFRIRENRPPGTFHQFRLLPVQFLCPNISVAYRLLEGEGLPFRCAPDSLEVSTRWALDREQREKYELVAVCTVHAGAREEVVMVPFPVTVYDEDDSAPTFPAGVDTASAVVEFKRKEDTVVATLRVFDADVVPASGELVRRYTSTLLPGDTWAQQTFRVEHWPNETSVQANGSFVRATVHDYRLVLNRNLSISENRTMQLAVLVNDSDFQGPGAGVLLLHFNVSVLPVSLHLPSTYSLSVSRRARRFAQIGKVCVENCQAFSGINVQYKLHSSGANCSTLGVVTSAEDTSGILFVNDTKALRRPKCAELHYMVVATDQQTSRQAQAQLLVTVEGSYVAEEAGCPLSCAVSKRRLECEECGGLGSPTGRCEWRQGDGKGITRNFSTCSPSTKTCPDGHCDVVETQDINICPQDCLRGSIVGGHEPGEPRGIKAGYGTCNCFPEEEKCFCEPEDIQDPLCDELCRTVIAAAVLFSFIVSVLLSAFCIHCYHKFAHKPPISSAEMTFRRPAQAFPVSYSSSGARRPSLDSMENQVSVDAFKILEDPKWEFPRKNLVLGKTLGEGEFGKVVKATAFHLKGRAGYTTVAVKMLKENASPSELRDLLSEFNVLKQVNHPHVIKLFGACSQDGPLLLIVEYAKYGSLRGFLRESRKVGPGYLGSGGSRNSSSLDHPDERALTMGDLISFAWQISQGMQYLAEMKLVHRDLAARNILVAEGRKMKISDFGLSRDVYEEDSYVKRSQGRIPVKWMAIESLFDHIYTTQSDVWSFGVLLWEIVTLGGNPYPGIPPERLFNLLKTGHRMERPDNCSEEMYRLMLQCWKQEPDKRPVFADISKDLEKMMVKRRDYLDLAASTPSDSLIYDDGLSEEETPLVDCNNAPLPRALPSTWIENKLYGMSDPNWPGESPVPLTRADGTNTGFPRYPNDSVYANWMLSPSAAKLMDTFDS

SMILES | inhibition [1] | inhibition [2] | inhibition [3] | inhibition [4] | inhibition [5] | inhibition [6] | inhibition [7] | inhibition [8] | inhibition [9] | inhibition [10] | inhibition [11] | inhibition [12] | inhibition [13] | inhibition [14] | inhibition [15] | inhibition [16] | inhibition [17] | inhibition [18] | inhibition [19] | inhibition [20]
COc1cc(Nc2ncc3c(C)nc(-c4cccc(Oc5ccccc5)c4)n3n2)cc(OC)c1OC | 12.9% | 2.03% | 2.13% | 13.1% | 14.7% | -4.09% | 21.7% | 0.72% | -0.11% | 0.87% | 0.13% | 2.22% | 5.31% | 1.33% | 3.09% | 4.56% | 23.8% | 0.46% | 1.9% | 2.69%
NCc1ccc(-n2c(-c3nonc3N)nc3cnccc32)cc1 | 7.16% | 2.95% | 2.64% | 15.3% | 33% | 9.83% | 9.77% | -2.58% | -2.9% | -3.99% | -0.51% | 4.69% | 4.95% | 2.68% | 3.28% | 5.04% | 3.5% | 1.93% | 5.77% | 1.82%
O=C(Nc1n[nH]c2nc(-c3ccco3)ccc12)C1CC1 | 8.66% | -0.93% | 4.1% | 3% | 3.03% | -4.02% | 4.81% | 1.77% | 1.57% | -0.47% | 1.5% | 1.47% | 3.97% | 5.28% | 10.4% | 0.16% | 1.24% | -0.07% | 0.93% | 4.04%
COc1ccc2ncn(-c3cc(O[C@H](C)c4ccccc4Cl)c(C(N)=O)s3)c2c1 | 8.71% | 2.64% | 3.04% | 6.54% | 10.9% | 6.13% | 5.73% | -3.68% | -2.35% | -1.79% | -3.45% | -2.01% | 0.84% | 1.72% | 7.48% | 3.02% | 24.1% | 0.31% | 1.16% | 8.17%
Nc1nccc(-c2c(-c3ccc(F)cc3)ncn2C2CCC(O)CC2)n1 (stereo not given) | 25.2% | 3.96% | 13.3% | 28.6% | 76.4% | 0.34% | 18.3% | -0.15% | 2.5% | -1.99% | 4.19% | -0.76% | 5.34% | -0.11% | 4.5% | -3.34% | 8.33% | -0.32% | 0.4% | 0.87%
CN(c1ccc(NC(=O)Nc2c(Cl)cccc2Cl)cc1)c1ccnc(Nc2cccc(CS(C)(=O)=O)c2)n1 | 64.8% | 68.8% | 82.1% | 14.8% | 33.5% | 40.7% | 65.4% | 2.98% | 3.99% | 2.77% | -9.25% | 10.1% | 21.4% | 64.2% | 72.1% | 59.8% | 84.1% | 1.13% | 4.21% | 49.7%
